Experimental findings from PubChem BioAssay AID504329 (Southern Research Specialized Biocontainment Screening …, 2011) are described below.

In all, about 340,000 compounds went through this assay and about 1,000 (0.29%) were called active. Not all results are given here. Measured potencies and affinities stand elsewhere. A number with no mark means an inactive call. No stated cut-off is given here; in the data, inconclusive means inhibition above about 27% without an active follow-up result; inactive means below that.

The nature of the assay: NS1A inhibition, H1N1 influenza, cell based functional assay (AID 504329). Conditions: percent inhibition, at 12.5 µM, active compounds read high.
As a reminder, the inhibition is the change of the read-out against control, counted positive when it falls. As to `COc1ccc(NC(=O)c2ccc(NC(=O)CN(C)CC(=O)Nc3c(C)cccc3C)cc2)cc1`, the inhibition is -7.57%. For `C/C=C\C=C\C(=O)N1CC2(CC(c3cccc(NC(=O)CC(c4ccccc4)c4ccccc4)c3)=NO2)C[C@H]1C(N)=O` (some centres undefined) the value was 2.26%; for `COCCCNC(=O)c1cc(=O)n(Cc2ccc(Cl)cc2)c2ccccc12`, 6.81%.

`CCCCCc1cc(=O)oc2c(C(CCN(CC)CC)c3cc(OC)c(OC)c(OC)c3)c(OC)cc(OC)c12` (centres undefined): the inhibition is 9.43%. For `CCCCCc1cc(=O)oc2c(C(CCN3CCN(c4ccccc4)CC3)c3ccc(N(C)C)cc3)c(OC)cc(OC)c12` (centres undefined) the value was -11.8%. To `CCCCCc1cc(=O)oc2c(C(CCN3CCCC(C)C3)c3ccc4c(c3)OCO4)c(OC)cc(OC)c12` (centres undefined) belongs 16.4%.

For `CCCCCc1cc(=O)oc2c(C(CCN3CCCC(C)C3)c3ccc(OC)cc3)c(OC)cc(OC)c12` (centres undefined), the inhibition is 8.01%.

For `CCCCCc1cc(=O)oc2c(C(CCN3CCCCC3)c3ccc(OC)cc3)c(OC)cc(OC)c12` (centres undefined), the inhibition was 18.7%. As for `CCCCCc1cc(=O)oc2c(C(CCN(CC)CC)c3ccc(OC)cc3)c(OC)cc(OC)c12` (centres undefined), the inhibition was 5.11%. For `Nc1nnc(SCC(=O)NCCNC(=O)CSc2nnc(N)s2)s1` the value was -11.3%; for `Cc1noc(-c2ccc(Cl)cc2)c1C(=O)O/N=C(\N)c1ccc(C(C)(C)C)cc1`, 12.5%; for `O=C(CN1CCCCC1)N=Nc1c(O)[nH]c2ccccc12`, -8.88%.

As for `Cc1ccc(-c2nnc(N3CCCCC3)c3ccccc23)cc1S(=O)(=O)N(C)C`, the inhibition was -3.68%. To `CS(=O)(=O)Oc1ccc2c(c1)O/C(=C\c1cccc([N+](=O)[O-])c1)C2=O` belongs 7.03%; to `CS(=O)(=O)c1ccc(S(=O)CC(=O)OCc2ccccc2)c([N+](=O)[O-])c1` (centres undefined), 11.4%; to `COc1ccccc1OCCOC(=O)Nc1ccccc1`, -11.2%. Regarding `COc1cc(/C=C2/C(=O)N(c3ccc(Br)cc3)N=C2C)cc(OC)c1OC`, the inhibition is 3.78%. For the compound `COc1cc(/C=C2\C(=O)N(c3ccc(NC(C)=O)cc3)N=C2c2ccccc2)ccc1O`, the inhibition is 12.5%. `COc1cc(/C=C2/C(=O)N(c3ccc(C(=O)O)cc3)N=C2C)cc(OC)c1O`: the inhibition is 13.2%. To `O=C1/C(=C\c2ccc(O)c(O)c2)C(c2ccccc2)=NN1c1ccccc1` belongs 23.5%. For the compound `CCOC(=O)C1CCC(CN(Cc2ccccc2)S(=O)(=O)c2ccc([N+](=O)[O-])cc2)CC1` (centres undefined), the inhibition is 6.67%. To `CCOC(=O)c1ccc(COc2ccc(C(C)C)cc2)o1` belongs -6.49%.

With `O=C1CSC(=S)N1/N=C/c1ccc(O)c(O)c1O`, the inhibition is -1.09%. For `CCOc1cccc(/C=N/N=C/c2cccc(OCC)c2O)c1O` the value was -10.6%; for `O=C1CSC(=S)N1N=Cc1cccc2ccccc12`, 13.2%. For `COc1ccccc1C=NN1C(=O)CSC1=S` the value was 1.86%; for `Cc1ccccc1/C=N/N1C(=O)CSC1=S`, -0.54%. For `CCOc1cccc(/C=N/N2C(C)CCCC2C)c1O` (centres undefined) the value was -10.1%.

For the compound `CC(=O)O[C@H]1[C@H](O)[C@H](Oc2c(O)c(C)c3c4c2[C@@H](C)CC[C@@H]4[C@@H](C)C[C@H]3C=C(C)C)O[C@@H](C)[C@H]1O`, the inhibition is 4.02%. To `COc1ccc(-c2nc3ccccc3c(=O)n2CC(C)C)cc1` belongs -17.7%; to `CCN1C(=NCCCOC(C)C)N[C@@H](CCc2ccccc2)[C@H](C(=O)NCCCOC(C)C)[C@H]1C`, 7.63%. For `COc1ccc(OC)c(C(=O)N(C)C2CCCN(Cc3ccccc3F)C2)c1` (centres undefined) the value was 2.52%. To `COC(=O)C1=C(c2c(C)noc2C)C[C@@H]2CC[C@H]1N2C(=O)NCCCOC(C)C` belongs -1.03%; to `COC(=O)C1CCN(C(=O)/C=C/c2ccc(OC)cc2)CC1`, 1.45%; to `CCOc1ccccc1OCCCC(=O)ON=C(N)c1ccccc1`, -17.2%. Regarding `COc1ccc(-c2c(NC(=O)c3ccco3)oc3ccccc3c2=O)cc1OC`, the inhibition is 9.22%.

Take `CCOc1ccccc1C(=S)NC1CCCCC1`: the inhibition is -0.78%. For `CCOc1ccccc1OCCNC1CCCC1` the value was -3.47%.

As for `CC(C)C[C@@H]1CN=C(N)N1C[C@@H]1CCCN1C[C@@H](C(C)C)N1C[C@@H](Cc2ccccc2)N(CCCC2CCCC2)C1=N`, the inhibition is 0.6%.

Consider `CCOc1ccc(S(=O)(=O)Nc2ccc(C(=O)NCC(C)(C)N3CCOCC3)cc2)cc1`, for which the inhibition was -9.51%. Consider `O=C(O)c1cc(S(=O)(=O)O)ccc1O`, for which the inhibition was -4.88%. To `O=C(O)c1cc(S(=O)(=O)Nc2ccccc2C(=O)O)ccc1O` belongs -2.33%. To `O=C(NNC(=O)c1cc(-c2cccc(Br)c2)nc2ccccc12)c1csc(N2CCOCC2)n1` belongs -7.9%; to `COc1cc([N+](=O)[O-])cc(/C=N/NC(=O)c2cncc(Br)c2)c1O`, -13.3%. Take `COc1cc(/C=N/NC(=O)c2ccc(C)nc2)cc([N+](=O)[O-])c1O`: the inhibition was -21.2%. In the case of `COc1cc([N+](=O)[O-])cc(/C=N/NC(=O)c2ccc(NC(=O)c3ccc(C)cc3)cc2)c1O`, the inhibition is -0.59%. For `Oc1ccc(Br)cc1/C=N/Nc1ncc(-c2ccccc2)cn1` the value was -1.12%; for `O=C(N/N=C/c1ccncc1)c1ccncc1`, 0.03%. For `O=C(N/N=C/c1cc2c(cc1Cl)OCO2)c1ccncc1` the value was -1.41%. For `Cc1cc(C)nc(N/N=C/c2cc(Br)ccc2O)n1` the value was 8.15%; for `COc1cc([N+](=O)[O-])cc(/C=N/NC(=O)c2cccnc2)c1O`, -13.7%. Consider `Cc1ccc([N+](=O)[O-])cc1S(=O)(=O)Nc1ccc(OCC(=O)N2CCOCC2)cc1`, for which the inhibition is -6.07%. On to `COC(=O)c1ccccc1S(=O)(=O)NC(=O)c1ccccc1`, for which the inhibition is -2.87%. On to `CCOC(=O)C1CCN(CCC(=O)Nc2ccc(Br)cc2)CC1`, for which the inhibition is -10.6%.

`CC(Sc1nnc2ccccn12)C(N)=O` (centres undefined): the inhibition was 7.97%. On to `Cc1ccc(S(=O)(=O)Nc2ccccc2C(=O)N2CCCCC2)cc1`, for which the inhibition is -16.7%. To `COc1ccc(C(=O)Nc2cccc(C)n2)cc1S(=O)(=O)N1CCCc2ccccc21` belongs 8.43%. For `CC(C)(C)OC(=O)N1C[C@H](O)C[C@H]1C(=O)OCC(=O)c1ccc([N+](=O)[O-])cc1` the value was 9.24%; for `CN(CC(=O)Nc1ccc(Cl)c(S(=O)(=O)N2CCOCC2)c1)C(=O)c1cccs1`, -3.85%; for `Cc1cnc(C)c(N2CCN(Cc3cn(C)nc3-c3cccc(Cl)c3)CC2)n1`, -9.06%. For `COC(=O)C(C(=O)OC)[C@@H]1C=C[C@H](C[N+](=O)[O-])N(C(C)=O)C1` the value was -12.3%.

Consider `CCCOc1ccc(CNC(=O)C2CCN(c3nnc(N4CCCC4=O)s3)CC2)cc1`, for which the inhibition is -2.57%.

`Cc1ccccc1NC(=O)c1c(Cl)nc(C)c(Cl)c1C`: the inhibition is -3.05%. For `O=C(NCc1ccncc1)C1CCC(=O)N(CCc2ccc(Cl)cc2)C1` (centres undefined) the value was -3.67%. For the compound `Cc1ccc(/C=N/NC(=O)C(c2ccncc2)N2CCOCC2)cc1` (centres undefined), the inhibition is 3.83%. To `O=C(NCC1CCCO1)C(=O)N/N=C/c1ccc(O)c(Cl)c1` (centres undefined) belongs 11.2%. For `O=C(CNC(=O)c1ccncc1)N/N=C/c1cc(Br)ccc1O` the value was 2.02%. To `Cc1ccc(C(=O)N/N=C\c2cc3c(cc2Br)OCO3)cn1` belongs -7.88%; to `COc1ccc(Br)cc1/C=N/NC(=O)C(c1ccncc1)N1CCOCC1` (centres undefined), 2.7%. With `O=C(N/N=C/c1cc([N+](=O)[O-])ccc1O)c1ccncc1`, the inhibition is -34.5%. For `COc1ccc(C(=O)N/N=C/c2cc(Br)ccc2O)cc1OC` the value was -6.16%; for `O=C(NCC1CCCO1)C(=O)N/N=C/c1cccc(Cl)c1` (centres undefined), 1.01%. For `COC(=O)c1ccc(N2CCN(C)CC2)c(NC(=O)COc2cccc(C)c2)c1` the value was 8.25%; for `CC12CCC(=O)N1C(C(=O)Nc1ccccc1N1CCOCC1)CS2` (centres undefined), 1.95%; for `O=C(CCCC(=O)Nc1ccc(Br)cc1)N/N=C/c1ccccc1`, -7.56%. In the case of `CNC(=S)NN=C(C)CCCC(C)=NNC(=S)NC`, the inhibition was -24.1%. To `O=C1c2cccc([N+](=O)[O-])c2C(=O)N1C1CCCCC1` belongs -11.8%.

As for `CN1CCN(C(=O)CNC(=O)C23CC4CC(CC(C4)C2)C3)CC1`, the inhibition was -0.78%. As for `O=C(N/N=C/c1cccnc1)c1cccc(Cl)c1`, the inhibition was -19.1%. As to `O=C(N/N=C/c1cc(Cl)ccc1O)c1ccc(Br)cc1`, the inhibition is -2.86%. For `O=C(N/N=C/c1coc2ccc(Cl)cc2c1=O)c1ccncc1` the value was 2.11%; for `O=C(N/N=C/c1ccc(Cl)cc1Cl)c1ccncc1`, -7.47%; for `COc1ccc(/C=C(\NC(=O)c2ccco2)C(=O)N2CCOCC2)cc1`, 10.3%. In the case of `CCN(CC)Cc1cc(C(C)(C)C)cc(N2CCOCC2)c1O`, the inhibition is 3.29%. Consider `CCc1cc(=O)[nH]c(SCCc2ccccc2)n1`, for which the inhibition was 1.92%. To `O=C(NC1CCCC1)C1CCCN1C(=O)Nc1ccccc1` (centres undefined) belongs 7.61%; to `CCOc1cccc(-c2c(C(=O)N/N=C(\C)c3cccnc3)nnn2-c2nonc2N)c1`, -0.26%; to `CCOc1cccc(-c2c(C(=O)N/N=C(\C)c3ccncc3)nnn2-c2nonc2N)c1`, 0.12%. For `N=C1c2ccccc2CN1NC(=O)c1ccc(Br)o1` the value was -1.62%.
